# SNCA expr inhib: SNCA gene expression inhibition; AID 1671194; HEK-293 SNCA-luciferase knock-in, luminescence, 24 h; Potency, µM (top dose mostly 57.2 µM), inactives show top-dose activity change, negative = inhibition, usual class: inhibitors; 0.17% of 140,000 active;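 note: potency is the fitted concentration of half-maximal effect; plate controls were DMSO cells for no effect and cell-free wells for full effect; nearly all actives have a fitted effect of over 45% in size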
# IP6K1 inh: blocks human inositol hexakisphosphate kinase 1 | Q92551 | IP6K1 kinase, ADP-Glo luminescence, 2 h; hits give low values | activity change, % (series mostly up to about 58 µM) | 0.81% of 140,000 active; in the data active = activity change below about -25%; note: % is set by controls: 0 for no effect and ±100 for the full control effect
#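 ADP-Glo luminescence measures ADP made by human IP6K1 during a 2 h RT reaction with ATP/IP6 (mix at 1.3 mM/130 uM); top library doses 57.5 and 19.1 uM final.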
# SNCA viab count: cell viability loss counter-screen. HEK-293-SNCA-luc viability, GF-AFC fluorescence, 24 h. Potency, µM (titrated, usually from 57.1 µM), for inactives: top-dose activity change, negative = cytotoxicity, actives largely listed as cytotoxic. 0.12% of 150,000 active. AID 1671193;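 note: potency is the fitted concentration of half-maximal effect; 0% = DMSO-treated cells and -100% = medium-only wells without cells; nearly all actives have a fitted effect of over 30% in size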
#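 HEK-293-SNCA-luc cells (1500/well) plated 24 h, then exposed 24 h to a dilution series; GF-AFC added 30 min at 37C, fluorescence 405/540 nm; normalised to medium-only and DMSO wells, Hill fit.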
# KDM5B inh: KDM5B demethylase inhibition; Potency, µM (top dose mostly 57.7 µM), usual class: inhibitors; Q9UGL1; AID 1347165; 2.6% of 220,000 active; KDM5B demethylase, FDH-coupled NADH fluorescence (FDH is formaldehyde dehydrogenase); note: potency is the fitted concentration of half-maximal effect; 0% is about no effect; nearly all actives have a fitted effect of over 70% in size
#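 Compound dilutions met 200 nM (final) KDM5BΔAP for 10 min at room temperature before substrate addition. The substrate mix held 12.5 µM H3K4me3 with cofactors 25 µM α-ketoglutarate and 50 µM Fe²⁺. NADH signal gain over 30 min defined activity.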
# * marks the source's active call; other numbers are inactive results; i = inactive; ? = inconclusive; . = not tested or not shown; [ ] = dose if it differs, or a comment. A selection: hits, their analogues and other compounds. The true share with any hit is near 2.8%. Unless noted, calls come from the whole dose curve; as a rule, active = well fitted curve in the direction sought with a large enough effect; inconclusive = small, poorly fitted or top-dose-only effect, or another doubt; inactive = no such curve, though single readings can be large; an effect the other way counts as inactive or inconclusive.
SMILES,SNCA expr inhib,IP6K1 inh,SNCA viab count,KDM5B inh
CN1CCN(c2cc(=O)c3ccnc(-c4cccc(F)c4)c3o2)CC1,21%[87.6 µM],-8,-9%[87.6 µM],35µM*
Cc1ccc(NC(=O)Nc2ccc(C)n(CC(=O)Nc3ccc(C)cc3C)c2=O)cc1,116%,-6,15%,i
O=C(O)CCc1cc2n(n1)CCCN(C(=O)c1cc3c([nH]c1=O)CCC3)C2,1%,-6,8%,28µM*
N#Cc1ccc(CNC2(Cc3cc(CN4CCN(c5ccccc5)CC4)on3)COC2)cc1,?,7,0%,i
CC(NC(=O)C(C)(C)C)C(=O)N1CCN(c2ccccn2)CC1 (configuration not stated),5%,7,12%,28µM*
COC(=O)COc1ccc(CC2C(=O)NCCc3ccccc3OCC(=O)N2C)cc1 (configuration not stated),.,6,.,.
N#Cc1cccc(-c2n[nH]c3c2CC(=O)N(Cc2ccccn2)C3)c1,-1%[87.6 µM],-25,-5%[87.6 µM],35µM*
O=C1Nc2ccccc2CN(Cc2ccc(F)cc2)C12CCNCC2,-4%,-13,-9%,45µM*
Cc1ccccc1CNC(=O)CCCn1ncn2c(cc3occc32)c1=O,-3%,-11,0%,i
COCCN1C(=O)c2cccn2CC1CNC(=O)c1nccc2ccccc12 (configuration not stated),-12%,1,10%,i
COc1cccc(Nc2ccc3c(n2)C(C)(C(=O)NCCc2cnc[nH]2)CN(C)C3)c1 (configuration not stated),1%[87.6 µM],19,-22%[87.6 µM],40µM*
CN(Cc1ccccc1)C(=O)CCNc1c(-c2cccc(F)c2)nc2cnccn12,30%,22,?,25µM*
CC(=O)N1CCC(N2CCOc3ccc(C(=O)NCc4ccccc4F)cc3C2)CC1,-27%,1,1%,i
O=C1CCC2(CCCN(c3ncc(Cl)cc3F)C2)CN1Cc1cccnc1 (configuration not stated),-4%,1,11%,28µM*
N#C/C(=C/c1cccc2c1OCCCO2)c1nc2cc(C(F)(F)F)ccc2s1,.,.,.,i
O=C(C1CC(=O)N(c2n[nH]c3cccc(F)c23)C1)N1CCN(c2cccc(Cl)c2)CC1 (configuration not stated),0%,-12,3%,?
COc1ccc(-c2ccc3nnc(CNC(=O)c4sccc4C)n3n2)cc1,50%,-11,1%,32µM*
COc1ccc(OC)c(NC(=O)Cn2c(N3CCc4ccccc4C3)nc(C)cc2=O)c1,?,22,?,28µM*
O=C(NCc1nnc2c(-c3nc(C4CC4)no3)cccn12)C1CC1,0%,3,2%,22µM*
O=C(Nc1ccc(S(=O)(=O)N(Cc2ccccc2)c2ccccc2)cc1)c1ccc(F)cc1,20%,-28*,3%,i[11.5 µM]
O=C1Nc2ccc(-c3ccc4c(c3)OCO4)cc2C(=O)N2CCN(C(=O)COc3ccccc3)C[C@H]12,4%,-14,-1%,28µM*
CCC(CC)C(=O)NC[C@@H]1C=C(C)[C@H](Cc2nc3ccc(OC)cc3[nH]2)C[C@H]1C(C)C,?,5,40µM*,?
Cc1ccc(C(=O)N2CCc3c(nc4cc(-c5ccccc5)[nH]n4c3=O)C2)cn1,17%,22,2%,25µM*
O=C(NCc1cccnc1)c1nc(-c2ccccc2)c2ccccn12,3%[87.6 µM],8,3%[87.6 µM],i
Nc1nc2c(c(C(=O)N[C@H](c3ccccn3)C3CC(O)C3)n1)CCCC2 (some centres not stated),6%,35,10%,28µM*
SMILES,SNCA expr inhib,IP6K1 inh,SNCA viab count,KDM5B inh
CCN(Cc1ccccc1)Cc1c(O)ccc2c(=O)c(-c3ccccc3)c(C(F)(F)F)oc12,-16%,-7,-11%,i
CNC(=O)c1cnn2cc(C)ccc12,20%[87.6 µM],-4,6%[87.6 µM],32µM*
Cc1nc2scc(CC(=O)NCC(C)C)n2c(=O)c1-c1cc(C)n(-c2ccc(F)cc2)n1,2%,25,-4%,?
O=C(CCc1ccccc1)NCCc1csc(-c2cccc(F)c2)n1,12%,15,10%,i
CNC(=O)C1CCN(C(=O)c2ccc(-c3ncc4cnc(-c5ccccc5)cn34)cc2)CC1,12%,2,3%,22µM*
CC(=O)NC1(C)CCCN(Cc2cc(-c3c(C)noc3C)cs2)C1 (configuration not stated),34%[87.6 µM],10,6%[87.6 µM],i
N#Cc1ccc(Nc2nc(CN3CCOCC3)nc3sc4c(c23)CCCC4)cc1,.,.,.,i

# Screens as filed in PubChem.
